Shown are actives, neighbours in structure and some others; about 19% of the full set was active somewhere.
HT1080 IDH1KD tx – HT-1080 IDH1 knockdown cell toxicity (counter line); HT-1080 IDH1 knockdown viability, ATP luminescence, 48 h; Potency, µM (series often up to 46.1 µM), without a hit: at the highest dose activity, negative = toxicity, most hits filed as cytotoxic; hit rate 2% among 360,000;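 further: potency means the concentration at half of the fitted maximal effect; 0% = DMSO wells and -100% = cell-free medium wells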
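HT-1080-IDH1KD cells (IDH1 knocked down), 750/well in RPMI with 5% FBS, treated with compound 48 h at 37 degrees C. Viability by CellTiter-Glo luminescence, normalised to DMSO and no-cell wells; concentration-response curves classed.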
IL-1B inflam inh – inhibitors of inflammasome signaling (IL-1 beta secretion). activity change, % at 57.5 µM. hit rate 4.7% among 360,000. THP-1 LPS/ATP IL-1B secretion, AlphaLISA, 16 h; active compounds read low; in the data active means activity change below about -50%; inconclusive means mostly about -30% to -49%
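Secreted IL-1B measured by AlphaLISA bead assay after 16 h compound exposure of THP-1 cells; compounds (final up to 57.5 uM) added 1 h before LPS (250 ng/mL) and ATP (1.25 mM) stimulation; lower signal means less secretion.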
HT1080NT lethal – kills 2HG-producing HT-1080-NT fibrosarcoma cells. HT-1080-NT fibrosarcoma viability, CellTiter-Glo ATP luminescence, 48 h. hit rate 1.6% among 360,000. Potency, µM (top dose mostly 46.1 µM), for inactives: at the highest dose activity, negative = less viability, usual class: cytotoxic;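 further: NT is the 2HG producing partner of a matched IDH1 knockdown line; potency means the concentration at half of the fitted maximal effect; 0% = DMSO-treated cells and -100% = media-only wells without cells; nearly all actives have a fitted effect of over 55% in size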
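A 48-hour cytotoxicity screen used HT-1080-NT cells plated 2 hours before compound delivery. ATP-based CellTiter-Glo luminescence measured viability, normalized to DMSO and no-cell controls.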
ELG1 repair inh – ELG1-dependent DNA repair inhibition; HEK293T ELG1-luciferase reporter, luminescence, 16 h; DNA damage induced by 5-fluorouridine; hit rate 2.3% among 330,000; Potency, µM (titrated, usually from 46.1 µM), without a hit: top-dose activity change, negative = inhibition, hits mostly inhibitors; further: potency means the concentration at half of the fitted maximal effect; nearly all actives have a fitted effect of over 55% in size
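Step one: seed 2,000 cells per well. Step two: pin-transfer compound or DMSO alongside 5-fluorouridine. Step three: incubate 16 hr, 37 °C, 5% CO2. Step four: add ONE-Glo, wait 30 min, read luminescence.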
TDP1 cell CPT – growth inhibition of DT40 Tdp1-/-;hTDP1 cells with camptothecin (screen for TDP1 inhibitors); chicken DT40 Tdp1-/-;hTDP1 cells + 20 nM CPT, ATP luminescence, 48 h; Potency, µM (highest dose often 46.2 µM), without a hit: at the highest dose activity change, negative = growth inhibition, most hits filed as inhibitors; hit rate 12% among 420,000; further: potency means the concentration at half of the fitted maximal effect; nearly all actives have a fitted effect of over 55% in size
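Chicken DT40 Tdp1-/- cells stably complemented with human TDP1 were seeded at 400 cells/well in medium containing 20 nM camptothecin, exposed to pin-transferred compounds, and grown at 37 °C for at least 48 hr. Viability was read as ATP luminescence.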
TDP1 cell noCPT – qHTS for Inhibitors of human tyrosyl-DNA phosphodiesterase 1 (TDP1): qHTS in cells in absence of CPT; Potency, µM (highest dose often 46.2 µM), without a hit: at the highest dose activity change, negative = growth inhibition, hits mostly inhibitors; DT40 Tdp1-/- hTDP1 cells, no CPT, ATP luminescence, 48 h; hit rate 15% among 420,000; AID 686978, 2013; further: potency means the concentration at half of the fitted maximal effect; nearly all actives have a fitted effect of over 55% in size
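Camptothecin absent (DMSO only). Human TDP1-complemented DT40 knockout cells, 400 cells/well, 37 °C for minimum 48 hr; ATP measured via CellTiter-Glo, 30 min dark incubation, luminescence.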
Starred values were filed as active, the others as inactive; ? = inconclusive; · = not tested or not shown; [ ] = another dose, or the depositor's remark. Unless noted, the call rests on the fitted dose curve; in most records, active means well fitted curve in the direction sought with a large enough effect; inconclusive means small, poorly fitted or top-dose-only effect, or another doubt; inactive means no such curve, though single readings can be large; an effect the other way counts as inactive or inconclusive. Unless noted, on the % scale 0 is the no-effect control and ±100 the full control effect.

SMILES | HT1080 IDH1KD tx | IL-1B inflam inh | HT1080NT lethal | ELG1 repair inh | TDP1 cell CPT | TDP1 cell noCPT
COc1ccc(S(=O)(=O)N(C)C[C@@H]2OCc3cn(nn3)CCCC(=O)N([C@@H](C)CO)C[C@H]2C)cc1 | 3% | 9 | 4% | · | -7% | 2%
COc1cc(OC)c(NC(=O)CCc2nc(-c3ccc(C)cc3)no2)cc1Cl | -7%[9.24 µM] | -3 | -3% | -3% | 18µM* | 23µM*
CN1CCCN(C(=O)[C@@H]2C[C@@H](Sc3nc4ccccc4[nH]3)CN2Cc2ccc(-c3ccccc3)cc2)CC1 | · | · | · | · | 10%[9.04 µM] | ?
CN(C)S(=O)(=O)N(CC(=O)Nc1ccc(F)c(F)c1)c1ccccc1 | -6% | 0 | 4% | 3% | -17% | -10%
Cc1ccccc1C(=O)NC(=S)Nc1cccc(NC(=O)C(C)C)c1 | 12% | -3 | -2% | -21% | -4% | ?
Cc1ccc(-n2cc(-c3ccccc3)c3c(NN4CCOCC4)ncnc32)cc1 | 0% | -15 | 0% | ? | 21µM* | 23µM*
CCN(CC)CCSc1nc(O)c(-c2ccccc2)c(=O)n1-c1ccccc1 | -1% | -4 | 11% | -28% | 7% | 2%
CC(=O)NNC(=S)NC(=O)c1cccc([N+](=O)[O-])c1 | -21% | 0 | -16% | 19% | 4% | -30%
O=C1C=C(N2CCOCC2)c2ccccc2C1=O | 4.6µM* | -103* | 6.5µM* | ? | 2.6µM* | 2.3µM*
COc1ccccc1-c1oc2ccccc2c1-c1ccc2cc[nH]c2c1 | ? | ? | ? | -9% | ? | ?
CC(=O)C[C@H]1c2cc(C(F)(F)F)ccc2S(=O)(=O)N1C1CCCCC1 | -2% | ? | -1% | · | 16µM* | 21µM*
CC1C(=O)N(Cc2cn(CCC3OCCCO3)nn2)CCS(=O)(=O)N1Cc1ccc(-c2ccncc2)cc1 (centres undefined) | -3% | -6 | -6% | · | -25% | 9.2µM*
C/C(=N\NC(=O)c1c(Br)c(C)nn1C)c1cccc(NC(=O)c2ccccc2C)c1 | 16% | -8 | 24% | ? | ? | ?
COc1ccc(/C=N/Nc2nc(C(=O)O)cs2)cc1 | -11% | 0 | -14% | ? | -4% | 1%
Cc1nc(N2CCN(S(=O)(=O)c3ccccc3C#N)CC2)c2c(-c3ccccc3)csc2n1 | 9% | -28 | -2% | 12µM* | ? | 13µM*
CCOC(=O)c1cccc(NC(=O)Cc2ccc(NC(=O)N3CCCCc4ccccc43)cc2)c1 | · | · | · | · | 5.2µM* | 4.6µM*
O=C(NCc1ccccc1)C1C(c2ccc3c(c2)OCO3)=Nc2ccccc2N1C(=O)c1ccco1 (centres undefined) | 8.2µM* | -15 | 13µM* | · | ? | ?
COc1cc(Cl)c(NS(=O)(=O)c2ccc3[nH]c(=O)ccc3c2)c(OC)c1 | · | · | · | · | 6% | ?
CCOc1ccccc1NC(=S)NC(=O)CCCOc1ccc(Cl)cc1Cl | ? | -1 | 11µM* | -12% | -21% | ?
Cc1ccc(S(=O)(=O)N2CCCC2CNC(=O)C(=O)Nc2ccc(F)cc2F)cc1 (centres undefined) | -11% | -10 | 2% | -21% | 23µM* | 15µM*
CCC1CN(S(=O)(=O)c2ccc3c(c2)NC(=O)CC(=O)N3)c2cc(Cl)ccc2O1 (centres undefined) | -19% | 55 | -19% | -16% | 16µM* | 21µM*
CCc1ccc(-n2nc(C)c3c(C)cc(=O)n(CC(=O)Nc4cc(Cl)ccc4OC)c32)cc1 | · | · | · | · | 0% | -19%
O=C1Cc2c([nH]c3ccc(Br)cc23)-c2ccccc2N1 | ? | -97* | -24% | · | ? | ?
Oc1c(C(c2ccccc2)N2CCC(O)CC2)sc2nc(-c3ccco3)nn12 (centres undefined) | · | · | · | · | -3% | -8%
CC1(C)OC(=O)C2(Cc3cc(C(F)(F)F)ccc3N3CCCCC32)C(=O)O1 (centres undefined) | · | · | · | · | 6% | -24%
SMILES | HT1080 IDH1KD tx | IL-1B inflam inh | HT1080NT lethal | ELG1 repair inh | TDP1 cell CPT | TDP1 cell noCPT
Clc1ccc(-c2csc3ncnc(NCCN4CCOCC4)c23)cc1 | -27% | -7 | ? | 18µM* | 18µM* | 13µM*
COc1ccc(CCNc2ccc(C(CC(N)=O)NC(=O)Cc3cccc4ccccc34)cc2[N+](=O)[O-])cc1 (centres undefined) | 1% | -3 | 0% | 2% | 23µM* | ?
COc1cc(CNCCCN2CCOCC2)cc(Br)c1OCC(=O)N1CCCCC1 | -20% | -3 | -2% | ? | ? | -3%
O=C(C1=C[C@@H](c2coc3ccccc3c2=O)C[C@@H](OCc2ccc(CO)cc2)O1)N1CCCCCCC1 | 7% | -19 | 10% | ? | 12µM* | ?
COc1ccc(C)cc1NC(=O)Cc1csc(NC(=O)Nc2ccccc2OC)n1 | -9% | 39 | -20% | · | ? | 16µM*
O=C(Nc1cccc(C(=O)OCc2cc(=O)n3c4c(sc3n2)CCCC4)c1)c1ccccc1 | · | · | · | · | ? | 16µM*
Cn1c2ccccc2c2cc(/C=N/NC(=O)c3ccc(O)cc3O)ccc21 | ? | 0 | -29% | ? | ? | ?
O=C(c1cn(-c2ccccc2)nc1-c1cccc([N+](=O)[O-])c1)N1CCCCC1 | 3% | -95* | 0% | ? | -16% | ?
Cc1ccc2c(c1)ncc[n+]2CC(=O)c1ccc(Cl)cc1Cl | · | · | · | · | -12% | -29%
Cc1ccn2cc(-c3ccc4c(c3)NC(=O)CO4)nc2c1 | 2% | -13 | 17% | ? | 0% | -24%
Cc1ccc(C(=O)c2cn(Cc3cccc(F)c3)c3nc(C)ccc3c2=O)cc1 | · | · | · | · | ? | 21µM*
CCCCC[C@@H](C)N1C[C@@H](COCc2ccccc2)Oc2cc(N3CCC[C@H]3C(N)=O)ccc2S1(=O)=O | ? | -30 | ? | · | ? | 16µM*
O=C(/C=C\Nc1ccccn1)c1ccccc1 | -22% | 8 | -19% | ? | -6% | -23%
Cc1ccc(NC(=O)CN2C(=O)NC3(CCc4ccccc43)C2=O)cc1 (centres undefined) | -11% | -18 | -2% | 6% | -15% | 10%
C=CC[C@@H](Cc1ccc(F)cc1)C(=O)OC[C@H]1CCCN1C(=O)[C@@H](CC=C)CC(=O)N(CCO)Cc1ccccc1 | -28% | -56* | -18% | -24% | 15µM* | 13µM*
Cc1oc(-c2ccc3c(c2)OCCO3)cc1C(=O)NCC(=O)O | -6% | -28 | -1% | ? | 2% | -19%
O=c1oc2ccccc2c(Nc2ccc(F)cc2)c1[N+](=O)[O-] | -7% | -12 | -5% | -20% | ? | ?

Screens: PubChem, National Center for Advancing Translational Sciences (NCATS)
